Measured values from PubChem BioAssay AID1159580 (chemical genetic matrix, 2015).
Where “and” joins values, the source holds several entries; their conditions need not be identical. Identical values can stand only once. The whole screen tested about 5,500 compounds, of which about 2,000 (36%) were called active. Not shown: some 18% with an inconclusive outcome. Rule as the data show it: active = normalized growth mostly below about 0.91 (no sharp cut-off); inconclusive = no clear call, values can overlap the other calls; inactive = mostly above about 0.92. Some of the results follow.

Assay: chemical genetic growth profiling, strain panel (AID 1159580);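 also: tested at 20 µM; growth read once vehicle control cultures reached saturation at 30 °C; 1 = growth at the plate median or of vehicle wells; lower values mean less growth of the strain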
Settings: S. cerevisiae deletion strains, growth OD

Measured: normalized growth

C[C@@H]1CC2C3C[C@H](F)C4=CC(=O)C=C[C@]4(C)[C@@]3(F)[C@@H](O)C[C@]2(C)[C@@]1(O)C(=O)COC(=O)C(C)(C)C (some centres not stated)
inactive: locus YAL021C, strain ccr4, hits give low values 0.995 | locus YAL026C, strain drs2, hits give low values 1 | locus YAL030W, strain snc1, hits give low values 0.98 | locus YBL061C, strain skt5, hits give low values 0.994 | locus YBR009C, strain hhf1, hits give low values 0.972 | locus YBR021W, strain FUR4, hits give low values 1.01 | locus YBR023C, strain chs3, hits give low values 0.983 | locus YBR171W, strain sec66, hits give low values 0.998 | locus YBR229C, strain ROT2, hits give low values 1 | locus YBR231C, strain swc5, hits give low values 0.98 | locus YBR279W, strain paf1, hits give low values 0.986 | locus YCL011C, strain gbp2, hits give low values 1.01 | locus YCL016C, strain dcc1, hits give low values 0.995 | locus YCL029C, strain bik1, hits give low values 0.992 | locus YCL069W, strain vba3, hits give low values 1 | locus YCR088W, strain abp1, hits give low values 1.01 | locus YDL005C, strain med2, hits give low values 1 | locus YDL035C, strain GPR1, hits give low values 0.982 | locus YDL040C, strain nat1, hits give low values 0.985 | locus YDL074C, strain BRE1, hits give low values 1 | locus YDL101C, strain DUN1, hits give low values 1.01 | locus YDL134C, strain PPH21, hits give low values 0.98 | locus YDL185W, strain tfp1, hits give low values 1 | locus YDL192W, strain arf1, hits give low values 1.01 | locus YDR001C, strain nth1, hits give low values 0.998 | locus YDR069C, strain doa4, hits give low values 0.991 | locus YDR101C, strain arx1, hits give low values 0.97 | locus YDR137W, strain rgp1, hits give low values 1 | locus YDR150W, strain NUM1, hits give low values 0.999 | locus YDR159W, strain sac3, hits give low values 0.991 | locus YDR162C, strain NBP2, hits give low values 0.987 | locus YDR195W, strain ref2 0.911 | locus YDR297W, strain sur2, hits give low values 0.993 | locus YDR318W, strain mcm21, hits give low values 1.01 | locus YDR334W, strain swr1, hits give low values 1 | locus YDR335W, strain msn5, hits give low values 0.995 | locus YDR388W, hits give low values 1.01 | locus YDR392W, strain spt3, hits give low values 1 | locus YDR502C, strain sam2, hits give low values 1 | locus YEL003W, strain gim4, hits give low values 1 | locus YEL037C, strain rad23, hits give low values 0.994 | locus YEL061C, strain CIN8 (second series), hits give low values 1.01 | locus YEL061C, strain CIN8, hits give low values 1 | locus YER015W, strain faa2, hits give low values 0.996 | locus YER016W, strain bim1, hits give low values 0.99 | locus YER110C, hits give low values 1.02 | locus YER111C, strain swi4, hits give low values 0.999 | locus YER155C, strain BEM2 (second series), hits give low values 0.991 | locus YER155C, strain BEM2, hits give low values 1.01 | locus YER167W, strain BCK2, hits give low values 0.997 | locus YFR010W, strain ubp6, hits give low values 0.997 | locus YGL078C, strain dbp3, hits give low values 1.01 | locus YGL086W, strain mad1, hits give low values 0.983 | locus YGL167C, strain pmr1, hits give low values 0.989 | locus YGL173C, strain kem1, hits give low values 0.994 | locus YGL227W, strain vid30, hits give low values 1.01 | locus YGL240W, strain doc1, hits give low values 0.971 | locus YGL248W, strain PDE1, hits give low values 1.01 | locus YGL253W, strain hxk2, hits give low values 1.01 | locus YGR135W, strain pre9, hits give low values 1.05 | locus YGR252W, strain gcn5, hits give low values 1.06 | locus YHR013C, strain ard1, hits give low values 0.965 | locus YHR027C, strain rpn1, hits give low values 0.998 | locus YHR030C, strain SLT2, hits give low values 1 and 0.992 | locus YHR079C, strain IRE1 (second series), hits give low values 1 | locus YHR079C, strain IRE1, hits give low values 0.972 | locus YHR094C, strain hxt1, hits give low values 1.01 | locus YHR129C, strain ARP1, hits give low values 1.01 | locus YHR142W, strain chs7, hits give low values 1.01 | locus YHR200W, strain rpn10, hits give low values 1 | locus YIL066C, strain RNR3, hits give low values 0.997 | locus YIL073C, strain SPO22, hits give low values 0.995 | locus YIL125W, strain kgd1, hits give low values 1 | locus YIR030C, strain dcg1, hits give low values 1 | locus YJL092W, strain hpr5, hits give low values 1 | locus YJL095W, strain BCK1 (second series), hits give low values 0.989 | locus YJL095W, strain BCK1, hits give low values 1.03 and 0.963 | locus YJL115W, strain asf1, hits give low values 0.993 | locus YJL129C, strain trk1, hits give low values 1 | locus YJL134W, strain LCB3, hits give low values 1 | locus YJL154C, strain vps35, hits give low values 0.997 | locus YJL164C, strain tpk1, hits give low values 0.989 | locus YJL166W, strain qcr8, hits give low values 0.966 | locus YJL168C, strain set2, hits give low values 1.01 | locus YJL187C, strain SWE1 (second series), hits give low values 1 | locus YJR043C, strain POL32, hits give low values 0.983 | locus YJR066W, strain TOR1, hits give low values 0.944
